From PubChem BioAssay (Tox21) come the findings set out here.

Inconclusive results are not listed. A call without a number means that no potency is given here. The source made the active and inactive calls. Calls follow the shape of the full dose curve.
Potency is read from the fitted curve at half-maximal effect.

The target of this assay is Peroxisome proliferator-activated receptor gamma (Homo sapiens) (UniProt P37231). Kind of assay: qHTS assay to identify small molecule antagonists of the peroxisome proliferator-activated receptor gamma (PPARg) signaling pathway (AID 743191). Also: nearly all actives have a fitted effect of over 30% in size. Particulars: HEK293H PPARg-UAS-bla, beta-lactamase ratio, antagonist, 17 h; series mostly up to 62.6 µM. From the text: U.S. Tox21 Program National Center for Advancing Translational Sciences [NCATS] NIH Chemical Genomics Center [NCGC] U.S. Environmental Protection Agency [EPA] National Institutes of Environmental Health Sciences [NIEHS] National Toxicology Program [NTP] U.S. Food and Drug Administration [FDA] Tox21 Assay Overview: The peroxisome proliferator-activated receptors (PPARs) are lipid-activated transcription factors of the nuclear receptor superfamily with three distinct subtypes namely PPAR alpha, PPAR delta (also called PPAR beta) and PPAR gamma (PPARg). All these subtypes heterodimerize with Retinoid X receptor (RXR) and these heterodimers regulate transcription of various genes. PPAR-gamma receptor (glitazone receptor) is involved in the regulation of glucose and lipid metabolism. To identify the compounds that inhibit PPAR-gamma signaling, GeneBLAzer PPAR gamma UAS-bla HEK293H cell line (Invitrogen, Carlsbad, CA, USA) containing a beta-lactamase reporter gene under control of an Upstream Activator Sequence (UAS) was used to screen the Tox21 compound library.
Sequence of Peroxisome proliferator-activated receptor gamma (Homo sapiens) (P37231 whole entry, looked up): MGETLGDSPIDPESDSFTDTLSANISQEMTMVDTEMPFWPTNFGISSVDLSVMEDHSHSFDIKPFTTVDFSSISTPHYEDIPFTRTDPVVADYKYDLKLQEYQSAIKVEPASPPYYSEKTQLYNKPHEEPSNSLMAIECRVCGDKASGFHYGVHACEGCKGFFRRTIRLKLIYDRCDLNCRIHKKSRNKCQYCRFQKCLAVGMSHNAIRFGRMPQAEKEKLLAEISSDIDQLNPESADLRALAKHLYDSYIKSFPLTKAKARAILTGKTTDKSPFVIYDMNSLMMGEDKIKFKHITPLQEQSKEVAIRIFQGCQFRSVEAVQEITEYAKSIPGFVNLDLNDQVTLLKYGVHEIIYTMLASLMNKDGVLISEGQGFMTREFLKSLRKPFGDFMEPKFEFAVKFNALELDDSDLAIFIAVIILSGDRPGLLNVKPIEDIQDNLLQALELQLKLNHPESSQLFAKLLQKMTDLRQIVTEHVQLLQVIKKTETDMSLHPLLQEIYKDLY
Tox21 Assay Protocol Summary: PPARg-bla cells were dispensed at 3000 cells/6uL/well in 1536-well black wall/clear bottom plates using a Multidrop Combi (Thermo Fisher Scientific, Waltham, MA) dispenser. After the assay plates were incubated at 37C and 5% CO2 for 5 h, 23 nL of compounds dissolved in DMSO, positive controls or DMSO only was transferred to the assay plate by a Pintool station (Kalypsys, San Diego, CA). The assay plates were incubated at 37C for 17 h. After 1 uL of LiveBLAzerTM B/G FRET substrate was added using a Bioraptr Flying Reagent Dispenser (FRD) workstation (Beckman Coulter, Indianapolis, IN, USA), the plates were incubated at room temperature for 1 h, and fluorescence intensity was measured by an Envision plate reader (PerkinElmer, Shelton, CT).
A general note: qHTS replaces the single test concentration by a dilution series.
As to `CCCCCCCCC`, the Potency result was “inactive”. For `OC1CCCC1`, the Potency entry was “inactive”. With `Nc1c(S(=O)(=O)O)cc(Br)c2c1C(=O)c1ccccc1C2=O` the entry was “inactive”; with `O=C1O[C@H](CO)[C@@H](O)[C@H](O)[C@H]1O`, “inactive”; with `c1ccc2[nH]cnc2c1`, “inactive”. The value for `CS(=O)(=O)c1ccc([C@@H](O)[C@@H](CO)NC(=O)C(Cl)Cl)cc1` was “inactive”; that for `OCC#CCO` was “inactive”. Consider `Cc1ccc(N)c(S(=O)(=O)O)c1`, for which the Potency entry is “inactive”. The value for `O=Nc1ccc(O)cc1` was “inactive”; that for `C=C1C2CCC(C2)C1(C)C` (stereo not given) was “inactive”.

For the compound `O=C(Oc1ccccc1)c1ccc(O)cc1`, the Potency result is “inactive”.

For the compound `NS(=O)(=O)c1cc2c(cc1Cl)NC=NS2(=O)=O`, the Potency entry was “inactive”.

Consider `Cc1ccc(C(=O)O)o1`, for which the Potency entry is “inactive”. Consider `O=C(c1cc(O)c(O)c(O)c1)c1ccc(O)c(O)c1O`, for which the Potency result was “inactive”. For `CCCCC(CC)COC(C)=O` (stereo not given), the Potency result was “inactive”. Regarding `CC(C)Cc1ccccc1`, the Potency entry was “inactive”. For `CC1Cc2ccccc2N1NC(=O)c1ccc(Cl)c(S(N)(=O)=O)c1` (stereo not given), the Potency entry is “inactive”. The value for `COCC(=O)O` was “inactive”; that for `Cc1cc(=O)[nH]c(C(C)C)n1` was “inactive”. The value for `C=C(C)C(=O)OCCCCCCCCCCCC` was “inactive”; that for `CCC(C)C=O` (stereo not given) was “inactive”. The value for `CC1(C)CC(N=C=O)CC(C)(CN=C=O)C1` (stereo not given) was “inactive”. As to `O=[N+]([O-])c1cccc(Cl)c1`, the Potency entry is “inactive”.

Regarding `CC(=O)CCc1ccccc1`, the Potency result is “inactive”. As for `CCCCCCC(C)(C)S`, the Potency result was “inactive”. The value for `O=[N+]([O-])C(CO)(CO)CO` was “inactive”.

Consider `CC(C)(CO)COC(=O)C(C)(C)CO`, for which the Potency result is “inactive”.

For the compound `CCCCOCCO`, the Potency entry was “inactive”. The value for `CCCCOCCOCCOC(=O)CCCCC(=O)OCCOCCOCCCC` was “inactive”. Take `COCC(C)O` (stereo not given): the Potency entry is “inactive”.

As to `CCOC(=O)C1OC1c1ccccc1` (stereo not given), the Potency result was “inactive”. For `CC[Si](OC(C)=O)(OC(C)=O)OC(C)=O`, the Potency entry is “inactive”. With `c1ccc2ccccc2c1` the entry was “inactive”; with `Oc1c(Cl)cc(Cl)c(Cl)c1Cl`, 17 µM (active); with `OC[C@@H](O)[C@@H](O)[C@H](O)[C@@H](O)CO`, “inactive”.

As to `O=C(Cl)c1c(Cl)c(Cl)c(C(=O)Cl)c(Cl)c1Cl`, the Potency entry is “inactive”. The value for `O=C(O)c1cc(-c2ccccc2)nc2ccccc12` was “inactive”; that for `CC1CC(OC(=O)c2ccccc2O)CC(C)(C)C1` (stereo not given) was “inactive”; that for `O=C1CCCCC1` was “inactive”. With `CCCCCCOC(C)=O` the entry was “inactive”.
